The panel holds about 79,000 compounds, 15% with a hit somewhere; the sample as a whole holds those more often. The source made the active and inactive calls. Rule as the data show it: active = growth inhibition above about 70%; inactive = the rest.
Key:
[1] = NCI Yeast Anticancer Drug Screen. Data for the rad52 strain (AID 147);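 also: 0% = growth of vehicle-treated control cultures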; settings: S. cerevisiae rad52 mutant growth inhibition, hits give high values
Outline: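 Measured: yeast growth inhibition. System: strain with a defined DNA damage repair alteration. Reference: vehicle-treated control cultures.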

[2] = NCI Yeast Anticancer Drug Screen. Data for the wt1 strain (AID 149);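 also: 0% = growth of vehicle-treated wt1 cultures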; settings: S. cerevisiae wt1 strain (SPY 50644) growth inhibition, hits give high values
Outline: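 Using yeast strain wt1, compound-induced growth inhibition was determined against vehicle-treated cultures.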

[3] = NCI Yeast Anticancer Drug Screen. Data for the rad50EPP+ strain (AID 151);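 also: 0% = growth of vehicle-treated control cultures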; settings: S. cerevisiae rad50 mutant strain, hits give high values
Outline: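 One strain with a rad50 alteration (rad50EPP+) was compound-treated, its growth then compared to that of vehicle controls.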

[4] = NCI Yeast Anticancer Drug Screen. Data for the rad50 strain (AID 155);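 also: 0% = growth of vehicle-only cultures of the same strain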; settings: S. cerevisiae rad50 strain growth inhibition, hits give high values
Outline: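 Relative growth inhibition (compound vs vehicle) was measured in yeast with a defined repair-gene alteration.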

[5] = NCI Yeast Anticancer Drug Screen. Data for the mec2-1 strain (AID 157); settings: S. cerevisiae mec2-1 strain, hits give high values
Outline: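 Test agents were screened against the mec2-1 yeast strain, with defined DNA repair or cell cycle alteration. Growth was scored as inhibition against vehicle-only controls.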

[6] = NCI Yeast Anticancer Drug Screen. Data for the rad14 strain (AID 159);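 also: 0% = growth of vehicle-treated control cultures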; settings: S. cerevisiae rad14 strain growth inhibition, hits give high values
Outline: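 Screen for anticancer potential: a yeast strain altered in DNA damage repair is grown with compound, and reduced growth is quantified against vehicle controls.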

[7] = NCI Yeast Anticancer Drug Screen. Data for the sgs1 mgt1 strain (AID 161);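 also: 0% = growth of cultures given vehicle only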; settings: S. cerevisiae sgs1 mgt1 strain, hits give high values
Outline: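 Genetically altered yeast, compound exposure, growth inhibition relative to vehicle.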

[8] = NCI Yeast Anticancer Drug Screen. Data for the CLN2oe strain (AID 163);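 also: 0% = growth of vehicle-only control cultures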; settings: S. cerevisiae CLN2oe strain, hits give high values
Outline: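 Here, growth inhibition in a cell-cycle-altered yeast strain after compound exposure was quantified against vehicle control growth.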

[9] = NCI Yeast Anticancer Drug Screen. Data for the cln2 rad14 strain (AID 165);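 also: 0% = growth equal to vehicle treated cultures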; settings: S. cerevisiae cln2 rad14 strain, hits give high values
Outline: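 Growth of compound-exposed yeast (cln2 rad14 genotype) measured and expressed as inhibition relative to vehicle.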

[10] = NCI Yeast Anticancer Drug Screen. Data for the bub3 strain (AID 167); settings: S. cerevisiae bub3 mutant strain, hits give high values
Outline: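 Screening used yeast with an engineered genetic alteration affecting cell cycle control. Compound-exposed cultures were compared with vehicle cultures, and reduced growth was taken as inhibition.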

[11] = NCI Yeast Anticancer Drug Screen. Data for the wt2 strain (AID 169);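 also: 0% = growth of vehicle-treated yeast cultures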; settings: S. cerevisiae wt2 strain growth inhibition, hits give high values
Outline: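 Genetically defined yeast strains from a DNA-repair/cell-cycle panel were used. Compound-exposed yeast growth was measured, and the inhibition was calculated relative to vehicle treatment.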

[12] = NCI Yeast Anticancer Drug Screen. Data for the mlh1 strain (AID 171);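 also: 0% = growth of vehicle-treated control cultures of the same strain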; settings: S. cerevisiae mlh1 strain growth inhibition, hits give high values
Outline: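 Here the genetically defined yeast mutant is grown with each compound, and the extent to which its growth falls below that of vehicle-exposed cells is reported.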

[13] = NCI Yeast Anticancer Drug Screen. Data for the sgs1 strain (AID 173);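 also: 0% = growth of vehicle-only control cultures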; settings: S. cerevisiae sgs1 mutant, hits give high values
Outline: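 Relative growth inhibition, referenced to vehicle, was determined in a yeast strain with a defined alteration affecting DNA damage repair or cell cycle control after compound exposure.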

[14] = NCI Yeast Anticancer Drug Screen. Data for the rad18 strain (AID 177); settings: S. cerevisiae rad18 mutant growth inhibition, hits give high values
Outline: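 Screen uses a yeast strain with a defined lesion in DNA damage repair; compound effect is read as loss of growth compared to untreated vehicle cultures.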

[15] = NCI Yeast Anticancer Drug Screen. Data for the mlh1 rad18 strain (AID 175); settings: S. cerevisiae mlh1 rad18 strain growth inhibition, hits give high values
Outline: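 In this whole-cell yeast screen, a strain with altered DNA damage repair is challenged with compound, and its growth is measured against matched vehicle-treated controls.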

[16] = at 5.0 µM (retest, dose inferred, filed as 0.5)
[17] = at 50.0 µM (retest, dose inferred, filed as 5.0)

Measured: growth inhibition

Cc1onc(-c2ccccc2Cl)c1C1=N/C(=C/c2cc(Cl)cc(Cl)c2O)C(=O)O1
inactive: [1]; at 1.2 µM -36% | [1]; at 3.7 µM -39% | [1]; at 11.0 µM -35% | [1]; at 33.0 µM -42% | [2]; at 1.2 µM -3% | [2]; at 3.7 µM -26% | [2]; at 11.0 µM -26% | [2]; at 33.0 µM -16% | [3]; at 1.2 µM -22% | [3]; at 3.7 µM -28% | [3]; at 11.0 µM 3% | [3]; at 33.0 µM -5% | [3]; at 100.0 µM -25% | [4]; at 1.2 µM -38% | [4]; at 3.7 µM -32% | [4]; [16] 33% | [4]; at 11.0 µM -35% | [4]; at 33.0 µM 2% | [4]; at 100.0 µM 69% | [5]; at 1.2 µM -32% | [5]; at 3.7 µM -35% | [5]; [16] 35% | [5]; at 11.0 µM -39% | [5]; at 33.0 µM -4% | [5]; at 50.0 µM 60% | [5]; at 100.0 µM 61% | [6]; at 1.2 µM -51% | [6]; at 3.7 µM -56% | [6]; at 11.0 µM -58% | [6]; at 33.0 µM -46% | [6]; at 100.0 µM 59% | [7]; [16] -9% | [7]; [17] 42% | [8]; at 1.2 µM -5% | [8]; at 3.7 µM -19% | [8]; at 11.0 µM -5% | [8]; at 33.0 µM 26% | [8]; at 100.0 µM 66% | [9]; [17] 60% | [10]; at 1.2 µM -55% | [10]; at 3.7 µM -40% | [10]; [16] 47% | [10]; at 11.0 µM -43% | [10]; at 33.0 µM -10% | [10]; [17] 65% | [10]; at 100.0 µM 68% | [11]; at 1.2 µM -12% | [11]; at 3.7 µM -12% | [11]; at 11.0 µM -18% | [11]; at 33.0 µM 11% | [11]; at 100.0 µM 62% | [12]; at 1.2 µM -39% | [12]; at 3.7 µM -42% | [12]; at 11.0 µM -27% | [12]; at 33.0 µM 3% | [12]; at 100.0 µM 49% | [13]; at 1.2 µM -19% | [13]; at 3.7 µM -39% | [13]; at 11.0 µM -23% | [13]; at 33.0 µM 11% | [13]; at 100.0 µM 69% | [14]; at 1.2 µM -46% | [14]; at 3.7 µM -50% | [14]; at 11.0 µM -44% | [14]; at 33.0 µM -21% | [14]; at 100.0 µM 58%
active: [1]; at 100.0 µM 70% | [2]; at 100.0 µM 74% | [4]; [17] 90% | [4]; at 50.0 µM 79.3% | [5]; [17] 90% | [7]; at 50.0 µM 78.6% | [9]; [16] 72% | [9]; at 50.0 µM 71.5% | [10]; at 50.0 µM 77.2%

C=Cc1cnc([N+](=O)[O-])n1C
active: [1]; at 33.0 µM 85% | [1]; at 100.0 µM 95% | [2]; at 100.0 µM 85% | [3]; at 33.0 µM 82% | [3]; at 100.0 µM 91% | [4]; at 33.0 µM 86% | [4]; [17] 87% | [4]; at 50.0 µM 78.5% | [4]; at 100.0 µM 94% | [5]; at 33.0 µM 87% | [5]; [17] 94% | [5]; at 50.0 µM 85.7% | [5]; at 100.0 µM 95% | [6]; at 11.0 µM 76% | [6]; at 33.0 µM 96% | [6]; at 100.0 µM 98% | [7]; [17] 95% | [7]; at 50.0 µM 83.1% | [8]; at 100.0 µM 86% | [9]; [17] 93% | [9]; at 50.0 µM 90.2% | [10]; at 50.0 µM 82.1% | [10]; at 100.0 µM 82% | [11]; at 100.0 µM 96% | [12]; at 100.0 µM 90% | [13]; at 33.0 µM 85% | [13]; at 100.0 µM 92% | [15]; [16] 79% | [15]; [17] 90% | [15]; at 50.0 µM 90.2% | [14]; at 1.2 µM 85% | [14]; at 3.7 µM 92% | [14]; at 11.0 µM 94% | [14]; at 33.0 µM 94% | [14]; at 100.0 µM 94%
inactive: [1]; at 1.2 µM 2% | [1]; at 3.7 µM 35% | [1]; at 11.0 µM 65% | [2]; at 1.2 µM 13% | [2]; at 3.7 µM 21% | [2]; at 11.0 µM 19% | [2]; at 33.0 µM 39% | [3]; at 1.2 µM -1% | [3]; at 3.7 µM 15% | [3]; at 11.0 µM 41% | [4]; at 1.2 µM 3% | [4]; at 3.7 µM 17% | [4]; [16] 23% | [4]; at 11.0 µM 52% | [5]; at 1.2 µM 11% | [5]; at 3.7 µM 3% | [5]; [16] 0% | [5]; at 11.0 µM 26% | [6]; at 1.2 µM -1% | [6]; at 3.7 µM 25% | [7]; [16] 61% | [8]; at 1.2 µM -14% | [8]; at 3.7 µM 8% | [8]; at 11.0 µM 14% | [8]; at 33.0 µM 33% | [9]; [16] 39% | [10]; at 1.2 µM -5% | [10]; at 3.7 µM -2% | [10]; [16] 8% | [10]; at 11.0 µM -2% | [10]; at 33.0 µM 20% | [10]; [17] 69% | [11]; at 1.2 µM -31% | [11]; at 3.7 µM -43% | [11]; at 11.0 µM -34% | [11]; at 33.0 µM 63% | [12]; at 1.2 µM -4% | [12]; at 3.7 µM 7% | [12]; at 11.0 µM 18% | [12]; at 33.0 µM 44% | [13]; at 1.2 µM 22% | [13]; at 3.7 µM 51% | [13]; at 11.0 µM 69%

Reference: PubChem BioAssay (NCI)
